# ± gives the standard deviation of the averaged measurements.
# What was measured:
# Experiment in all cases: growth (OD600 after 10 h); higher = more growth (less inhibition)
# [1] = test system: E. coli TESEC Alr+ wild-type control; conditions: compound 0.1 mM; raw OD600 reference: median of DMSO wells 0.241, cell-free background 0.041
# Method: (§1)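 TESEC Mtb Alr E. coli, or the Alr+ wild-type control, in 384-well plates with Prestwick library compounds at 0.1 mM and 1% DMSO, across arabinose induction levels of 1E3 to 1E7 nM. Growth is read as OD600 after 10 h at 37 °C in triplicate biological replicates.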
# E. coli TESEC Mtb Alr [2] = conditions: compound 0.1 mM
# Method: as §1
# E. coli TESEC Mtb Asd = conditions: compound 0.1 mM
# Method: (§2)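 TESEC E. coli strains in which the native enzyme is deleted and replaced by arabinose-inducible Mtb Asd, DapB, CysH or TrpD, each grown in its selective medium. Strains were screened against the Prestwick library at 0.1 mM and 1% DMSO in 384-well format at low and high arabinose induction. Growth is read as OD600 after 10 h in triplicate.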
# E. coli TESEC Mtb DapB = conditions: compound 0.1 mM
# Method: as §2
# E. coli TESEC Mtb Alr [3] = conditions: compound 0.1 mM; remark: listed apart in the source
# Method: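 TESEC Mtb Alr E. coli (ΔaraC ΔtolC ΔentC Δalr ΔdadX, arabinose-inducible Mtb Alr) or the Alr+ wild-type control strain, grown in defined M9-fructose medium without D-alanine in 96-well plates with Prestwick library compounds at 0.1 mM and 1% DMSO. Low Alr induction is 0.1 µM arabinose and high induction is 10 mM arabinose.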
# [4] = arabinose 1000 nM, raw OD600 reference: median of DMSO wells 0.294, cell-free background 0.041
# [5] = arabinose 10000 nM, raw OD600 reference: median of DMSO wells 0.264, cell-free background 0.041
# [6] = arabinose 100000 nM, raw OD600 reference: median of DMSO wells 0.201, cell-free background 0.041
# [7] = arabinose 1000000 nM, raw OD600 reference: median of DMSO wells 0.193, cell-free background 0.041
# [8] = arabinose 10000000 nM, raw OD600 reference: median of DMSO wells 0.146, cell-free background 0.041
# [9] = arabinose induction (level): High, raw OD600 reference: median of DMSO wells 0.331, cell-free background 0.041
# [10] = arabinose induction (level): Low, raw OD600 reference: median of DMSO wells 0.417, cell-free background 0.041
# [11] = arabinose induction (level): High, raw OD600 reference: median of DMSO wells […], cell-free background 0.041
# [12] = arabinose induction (level): Low, raw OD600 reference: median of DMSO wells 0.227, cell-free background 0.041
# [13] = arabinose 100 nM, raw OD600 reference: median of DMSO wells 0.413, cell-free background 0.052
# [14] = arabinose 10000000 nM, raw OD600 reference: median of DMSO wells […], cell-free background 0.052
Compound,growth [1],growth (E. coli TESEC Mtb Alr [2]; [4]),growth (E. coli TESEC Mtb Alr [2]; [5]),growth (E. coli TESEC Mtb Alr [2]; [6]),growth (E. coli TESEC Mtb Alr [2]; [7]),growth (E. coli TESEC Mtb Alr [2]; [8]),growth (E. coli TESEC Mtb Asd; [9]),growth (E. coli TESEC Mtb Asd; [10]),growth (E. coli TESEC Mtb DapB; [11]),growth (E. coli TESEC Mtb DapB; [12]),growth (E. coli TESEC Mtb Alr [3]; [13]),growth (E. coli TESEC Mtb Alr [3]; [14])
C[C@@](Cc1ccc(O)c(O)c1)(NN)C(=O)O [Carbidopa],0.225 ± 0.0049,0.292 ± 0.024,0.118 ± 0.0053,0.228 ± 0.048,0.0919 ± 0.00096,0.193 ± 0.0067,0.283 ± 0.11,0.357 ± 0.04,0.159 ± 0.016,0.173 ± 0.018,0.375 ± 0.014,0.257 ± 0.012
O=C(CCCN1CCN(c2ccccn2)CC1)c1ccc(F)cc1 [Azaperone],0.192 ± 0.0058,0.2624 ± 0.0023,0.294 ± 0.0053,0.164 ± 0.013,0.177 ± 0.0089,0.146 ± 0.0043,0.217 ± 0.017,0.326 ± 0.029,0.194 ± 0.0048,0.264 ± 0.05,0.423 ± 0.0076,0.304 ± 0.01
C[N+]1(CCCCC[N+]2(C)CCCC2)CCCC1 [Pentolinium bitartrate],0.24 ± 0.0027,0.282 ± 0.017,0.275 ± 0.0033,0.202 ± 0.014,0.1794 ± 0.0012,0.143 ± 0.0032,0.296 ± 0.037,0.424 ± 0.02,0.1752 ± 0.00061,0.185 ± 0.0091,0.415 ± 0.011,0.361 ± 0.006
CN1CCN(c2c(F)cc3c(=O)c(C(=O)O)cn4c3c2SCC4)CC1 [Rufloxacin],0.04323 ± 0.00015,0.0429 ± 0.001,0.03973 ± 0.00031,0.04207 ± 0.00031,0.03957 ± 0.00025,0.0429 ± 0.0015,0.04973 ± 0.00045,0.0499 ± 0.0012,0.0507 ± 0.00094,0.0509 ± 0.0014,0.0582 ± 0.0019,0.05197 ± 0.00051
c1ccc2[nH]c(-c3cscn3)nc2c1 [Tiabendazole],0.222 ± 0.014,0.275 ± 0.0031,0.253 ± 0.011,0.203 ± 0.021,0.188 ± 0.0046,0.15 ± 0.011,0.278 ± 0.085,0.326 ± 0.1,0.186 ± 0.003,0.192 ± 0.023,0.408 ± 0.011,0.316 ± 0.015
C[C@H](O)C(=O)Nc1c(I)c(C(=O)NC(CO)CO)c(I)c(C(=O)NC(CO)CO)c1I [Iopamidol],0.261 ± 0.011,0.323 ± 0.014,0.287 ± 0.012,0.217 ± 0.0049,0.195 ± 0.0084,0.166 ± 0.0031,0.443 ± 0.035,0.396 ± 0.035,0.221 ± 0.0036,0.249 ± 0.028,0.397 ± 0.022,0.338 ± 0.011
COc1cc(NS(=O)(=O)c2ccc(N)cc2)ncn1 [Sulfamonomethoxine],0.222 ± 0.0061,0.259 ± 0.022,0.173 ± 0.0027,0.2 ± 0.0044,0.1141 ± 0.00026,0.1384 ± 0.0013,0.345 ± 0.061,0.413 ± 0.018,0.166 ± 0.026,0.19 ± 0.014,0.422 ± 0.0097,0.331 ± 0.0088
Cc1c(N(C)CS(=O)(=O)O)c(=O)n(-c2ccccc2)n1C [Dipyrone],0.245 ± 0.0074,0.323 ± 0.022,0.251 ± 0.0032,0.217 ± 0.023,0.169 ± 0.0052,0.157 ± 0.0028,0.488 ± 0.025,0.452 ± 0.0059,0.204 ± 0.003,0.23 ± 0.012,0.4104 ± 0.0007,0.335 ± 0.011
CC(C)(C)NCC(O)c1ccc(O)c(CO)c1 (stereo unspecified) [Salbutamol],0.241 ± 0.0029,0.285 ± 0.015,0.271 ± 0.0082,0.192 ± 0.0026,0.183 ± 0.0057,0.137 ± 0.0049,0.318 ± 0.067,0.436 ± 0.032,0.215 ± 0.015,0.233 ± 0.028,0.43 ± 0.0098,0.383 ± 0.017
C[C@H](CCC(=O)O)[C@H]1CC[C@H]2[C@@H]3[C@@H](O)C[C@@H]4C[C@H](O)CC[C@]4(C)[C@H]3CC[C@]12C [Urosiol],0.2 ± 0.0037,0.279 ± 0.0063,0.188 ± 0.0089,0.188 ± 0.0055,0.1123 ± 0.00023,0.14 ± 0.0032,0.3936 ± 0.0024,0.363 ± 0.018,0.168 ± 0.012,0.206 ± 0.03,0.399 ± 0.0058,0.182 ± 0.019
CNc1ncnc2c1ncn2[C@@H]1O[C@H](CO)[C@@H](O)[C@H]1O [N6-methyladenosine],0.283 ± 0.008,0.334 ± 0.023,0.263 ± 0.0068,0.261 ± 0.012,0.189 ± 0.003,0.15 ± 0.0032,0.343 ± 0.044,0.416 ± 0.023,0.21 ± 0.0029,0.209 ± 0.0066,0.28 ± 0.065,0.364 ± 0.0048
CC1=C(CC(=O)O)c2cc(F)ccc2/C1=C\c1ccc([S+](C)[O-])cc1 (stereo unspecified) [Sulindac],0.166 ± 0.0055,0.206 ± 0.0077,0.181 ± 0.0019,0.125 ± 0.0091,0.0898 ± 0.0021,0.103 ± 0.0038,0.151 ± 0.018,0.243 ± 0.012,0.151 ± 0.013,0.196 ± 0.054,0.364 ± 0.063,0.11 ± 0.01
NC(=O)N1c2ccccc2CC(=O)c2ccccc21 [Oxcarbazepine],0.236 ± 0.0086,0.269 ± 0.015,0.256 ± 0.0035,0.211 ± 0.03,0.171 ± 0.0024,0.146 ± 0.0084,0.225 ± 0.042,0.322 ± 0.043,0.189 ± 0.0098,0.201 ± 0.019,0.403 ± 0.0086,0.321 ± 0.0074
O=P(O)(O)C(O)(Cn1ccnc1)P(=O)(O)O [Zoledronic acid hydrate],0.241 ± 0.0059,0.279 ± 0.0055,0.278 ± 0.0062,0.192 ± 0.022,0.211 ± 0.0037,0.134 ± 0.0016,0.257 ± 0.083,0.357 ± 0.034,0.193 ± 0.0053,0.279 ± 0.069,0.421 ± 0.011,0.294 ± 0.021
Oc1ccc(OCc2ccccc2)cc1 [Monobenzone],0.176 ± 0.0053,0.213 ± 0.017,0.249 ± 0.011,0.169 ± 0.004,0.134 ± 0.0036,0.161 ± 0.0038,0.314 ± 0.099,0.325 ± 0.025,0.2 ± 0.0057,0.21 ± 0.017,0.395 ± 0.019,0.304 ± 0.018
C=CC(N)CCC(=O)O (stereo unspecified) [Vigabatrin],0.239 ± 0.005,0.279 ± 0.014,0.278 ± 0.0034,0.213 ± 0.013,0.191 ± 0.0036,0.148 ± 0.0044,0.313 ± 0.06,0.389 ± 0.089,0.174 ± 0.0095,0.192 ± 0.014,0.411 ± 0.014,0.361 ± 0.046
Cc1cn[nH]c1 [Fomepizole],0.242 ± 0.0098,0.2912 ± 0.0021,0.249 ± 0.0059,0.231 ± 0.024,0.178 ± 0.003,0.137 ± 0.0022,0.233 ± 0.036,0.364 ± 0.065,0.193 ± 0.014,0.215 ± 0.0091,0.423 ± 0.011,0.367 ± 0.017
COc1ccccc1N1CCN(CCCCNC(=O)c2ccc3ccccc3c2)CC1,0.149 ± 0.0027,0.179 ± 0.013,0.2704 ± 0.0024,0.195 ± 0.019,0.124 ± 0.0029,0.182 ± 0.0013,0.156 ± 0.0093,0.265 ± 0.013,0.188 ± 0.017,0.2 ± 0.012,0.398 ± 0.0097,0.181 ± 0.024
